# Laboratory results taken from PubChem BioAssay (Tox21).
# Results filed as inconclusive are left out. Entries that show only a call come without a potency. The source made the active and inactive calls. Unless noted, the call rests on the fitted dose curve; in most records, active means well fitted curve in the direction sought with a large enough effect in the repeat runs; inconclusive means weak or mixed curves; inactive means no such curve, though single readings can be large; an effect the other way counts as inactive or inconclusive.
# How the values were obtained:
# [1] = qHTS assay to identify small molecule agonists of the vitamin D receptor (VDR) signaling pathway - cell viability counter screen (AID 743224); further: series mostly up to about 63 µM; nearly all actives have a fitted effect of over 50% in size
# In short: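 Viability is measured in the same wells as the VDR-bla reporter assay: after 16 h compound treatment and 2 h substrate loading, CellTiter-Glo is added and luminescence read 30 min later.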
# [2] = qHTS assay to identify small molecule antagonists of the vitamin D receptor (VDR) signaling pathway - cell viability counter screen (AID 743225); further: nearly all actives have a fitted effect of over 50% in size
# In short: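 Cytotoxicity toward the VDR-bla HEK 293T line was scored by ATP-based CellTiter-Glo luminescence, read in the wells already used for the beta-lactamase readout after 16 h compound treatment under 3 nM 1-alpha,25-dihydroxyvitamin D3 stimulation.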
# [3] = qHTS assay to identify small molecule agonists of the NFkB signaling pathway - cell viability counter screen (AID 1159515; calls by dose curve; further: series mostly up to about 61 µM; nearly all actives have a fitted effect of over 55% in size)
# In short: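 Multiplexed viability readout: after the 5 hr compound exposure and 1.5 hr FRET substrate step, CellTiter-Glo reagent went into the same NFkB-bla ME-180 wells; ATP luminescence was measured after 30 min at room temperature.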
# [4] = qHTS assay to identify small molecule agonists of the endoplasmic reticulum stress response signaling pathway (AID 1159516; active means well fitted activation curve with a large enough effect in the signal ratio in the repeat runs, not every such curve was filed as active; the % refers to the signal ratio)
# In short: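 Tox21 10K library screened in quantitative HTS format on ESRE-bla HeLa cells, a beta-lactamase reporter under ER stress response element control; 5 hr treatment, FRET read.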
# [5] = qHTS assay to identify small molecule agonists of the endoplasmic reticulum stress response signaling pathway - cell viability counter screen (AID 1159517; calls by dose curve; further: series mostly up to about 61 µM; nearly all actives have a fitted effect of over 50% in size)
# In short: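 HeLa cells carrying an ESRE-driven beta-lactamase reporter receive compound for 5 hr at 37 C. Cell viability is then gauged with CellTiter-Glo by luminescence, 30 min at room temperature.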
# [6] = qHTS assay to identify small molecule antagonists of the retinoid-related orphan receptor gamma (ROR-gamma) signaling pathway - cell viability counter screen (AID 1159520); further: nearly all actives have a fitted effect of over 50% in size
# In short: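 Cytotoxicity was read from cellular ATP (CellTiter-Glo luminescence) after 16 hr at 37 C with 1 uM doxycycline induction. The inducer was added 2 hr after compound transfer to Tet-on ROR gamma CHO cells.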
# [7] = target: Nuclear receptor ROR-gamma (Homo sapiens) (UniProt P51449); test: qHTS assay to identify small molecule antagonists of the retinoid-related orphan receptor gamma (ROR-gamma) signaling pathway (AID 1159521; further: nearly all actives have a fitted effect of over 50% in size; further: potency means the concentration at half of the fitted maximal effect)
# In short: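 Readout: ONE-Glo luciferase luminescence, 30 min at room temperature. System: Tet-on RORγ CHO, RORE-LUC. Sequence: compound 2 h, doxycycline 1 uM final, 16 h at 37 C.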
# [8] = qHTS assay to identify small molecule agonists of the AP-1 signaling pathway (AID 1159526; calls by dose curve)
# [9] = qHTS assay to identify small molecule agonists of the RXR signaling pathway - cell viability counter screen (AID 1159529)
# In short: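 Tox21 10K compounds were tested for cytotoxicity against GeneBLAzer RXR-alpha HEK 293T cells grown in 2% charcoal-stripped FBS. Exposure lasted 16 hr at 37 C, 5% CO2; viability read by CellTiter-Glo luminescence.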
# [10] = qHTS assay to identify small molecule antagonists of the retinoid acid receptor (RAR) signaling pathway - cell viability counter screen (AID 1159551); further: nearly all actives have a fitted effect of over 35% in size
# In short: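 Cytotoxicity counter screen in C3RL4 cells: 6 h compound exposure with 1 uM retinol (final), viability from cellular ATP by luminescence.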
# [11] = qHTS assay to identify small molecule agonists of the retinoic acid receptor (RAR) signaling pathway (AID 1159553); further: potency means the concentration at half of the fitted maximal effect
# In short: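 Agonist activity was scored in C3RL4 cells bearing a retinoic acid response element luciferase construct. Cells were treated with compounds for 6 hr at 37 C, and luciferase signal was measured as luminescence.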
# [12] = qHTS assay to identify small molecule agonists of the AP-1 signaling pathway - cell viability counter screen (AID 1159525; calls by dose curve; further: nearly all actives have a fitted effect of over 55% in size)
# In short: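 Luminescent ATP readout (Cell Titer Glo, 30 min RT), normalised to DMSO and tetra n-octyl ammonium bromide controls. Cells were ME-180 AP-1-bla in 0.5% dialyzed FBS Opti-MEM, with a 5 h, 37 °C compound exposure.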
# [13] = target: Retinoic acid receptor RXR-alpha (Homo sapiens) (UniProt P19793); test: qHTS assay to identify small molecule agonists of the RXR signaling pathway (AID 1159527; calls by dose curve; further: nearly all actives have a fitted effect of over 35% in size)
# Retinoic acid receptor RXR-alpha (Homo sapiens), sequence (P19793 whole entry, looked up): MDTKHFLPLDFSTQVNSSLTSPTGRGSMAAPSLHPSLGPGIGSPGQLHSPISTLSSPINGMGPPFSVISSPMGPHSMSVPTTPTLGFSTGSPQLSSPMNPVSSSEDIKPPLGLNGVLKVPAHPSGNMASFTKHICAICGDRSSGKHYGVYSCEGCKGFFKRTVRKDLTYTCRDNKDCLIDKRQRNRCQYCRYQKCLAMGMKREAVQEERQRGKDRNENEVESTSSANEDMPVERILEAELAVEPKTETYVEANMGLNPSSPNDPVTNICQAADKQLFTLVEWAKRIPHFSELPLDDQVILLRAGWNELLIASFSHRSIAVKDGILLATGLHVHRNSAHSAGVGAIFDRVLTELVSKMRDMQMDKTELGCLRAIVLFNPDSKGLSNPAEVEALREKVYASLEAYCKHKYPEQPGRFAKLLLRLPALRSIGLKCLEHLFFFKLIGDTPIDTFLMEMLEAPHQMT
# In short: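 Reporter activation is measured as beta-lactamase activity via FRET substrate cleavage (emission 460/530 nm) in HEK 293T cells expressing an RXR-alpha-driven bla construct, following 16 hr compound exposure at 37 C.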
# [14] = qHTS assay to identify small molecule antagonists of the retinoic acid receptor (RAR) signaling pathway (AID 1159552; further: nearly all actives have a fitted effect of over 50% in size)
# In short: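 Overnight-plated C3RL4 reporter cells get compound, then retinol to 1 uM final; plates sit 6 hr at 37 C, 5% CO2. A luciferase reagent is added and light output recorded after 30 min at room temperature.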
# [15] = qHTS assay to identify small molecule antagonists of the estrogen related receptor (ERR) signaling pathway - cell viability counter screen (AID 1224818);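 further: series mostly up to about 46 µM; viability measured after 17.5 h of compound exposure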
# In short: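 Cells carrying the ERR pathway reporter were seeded and incubated for 6 hours before compound addition. After a 17.5-hour exposure at 37 C, live-cell protease activity was measured by CellTiter-Fluor fluorescence following 30 minutes of incubation.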
# [16] = qHTS assay to identify small molecule antagonists of the estrogen related receptor signaling pathway with the pleiotropic PPARgamma coactivator (PGC) cell viability counter screen (AID 1224822;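 further: series mostly up to about 46 µM; viability read after 17.5 h compound exposure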)
# In short: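 Seed PGC/ERR cells (2,000/well); incubate 6 h at 37 C/5% CO2; pin-transfer compounds in DMSO; incubate 17.5 h at 37 C; add CellTiter-Fluor; after 30 min read fluorescence.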
# [17] = qHTS assay to identify small molecule antagonists of the estrogen related receptor (ERR) signaling pathway (AID 1224819)
# In short: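 Compounds dissolved in DMSO were pin-transferred onto ERR cells that had been plated 6 h earlier, and cells were then incubated 18 h at 37 C; signal was luciferase luminescence via One-Glo.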
# [18] = qHTS assay to identify small molecule agonists of the estrogen related receptor (ERR) signaling pathway (AID 1224820)
# In short: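 ERR reporter cell line (from NTP), 2,000 cells/well, incubated 6 h before compound addition, then 18 h at 37 C. Luminescence measured 30 min after One-Glo reagent at room temperature.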
# [19] = system: estrogen-related receptor alpha (ERRalpha) with PGC-1alpha coactivator, human; test: qHTS assay to identify small molecule antagonists of the estrogen related receptor signaling pathway with the pleiotropic PPARgamma coactivator (PGC) (AID 1224821; calls by dose curve)
# In short: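 PGC/ERR reporter cell line, plated 6 h before compound addition, then exposed 18 h at 37 °C. Luciferase activity read by luminescence 30 min after One-Glo addition; decrease indicates antagonism.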
# [20] = qHTS assay to identify small molecule agonists of the estrogen related receptor signaling pathway with the pleiotropic PPARgamma coactivator (PGC) (AID 1224823)
# In short: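 PGC/ERR reporter cells seeded 6 h, then exposed to compounds (23 nL in DMSO) for 18 h at 37 C. One-Glo luciferase luminescence read after 30 min at room temperature.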
SMILES,outcome [1],outcome [2],outcome [3],outcome [4],outcome [5],outcome [6],Potency [7],outcome [8],Potency [9],outcome [10],Potency [11],outcome [12],Potency [13],Potency [14],outcome [15],outcome [16],outcome [17],outcome [18],outcome [19],outcome [20]
CC1=NN(c2cc(S(=O)(=O)O)ccc2Cl)C(=O)C1N=Nc1ccccc1 (configuration not stated),inactive,inactive,inactive,inactive,inactive,inactive,inactive,inactive,inactive,inactive,68.6 µM (active),,,,,,,,,
COc1c(N2CCNC(C)C2)c(F)cc2c(=O)c(C(=O)O)cn(C3CC3)c12 (configuration not stated),inactive,inactive,inactive,inactive,inactive,inactive,inactive,inactive,inactive,inactive,inactive,,,,,,,,,
CC12CCC(C(=O)C1=O)C2(C)C (configuration not stated),inactive,inactive,inactive,inactive,inactive,,inactive,inactive,inactive,inactive,inactive,inactive,,,,,,,,
O=C(CO)[C@@H](O)[C@H](O)[C@H](O)CO,inactive,inactive,inactive,inactive,inactive,,inactive,inactive,inactive,inactive,,inactive,inactive,,,,,,,
CC(=O)N[C@H]1[C@H]([C@H](O)[C@H](O)CO)OC(C(=O)O)=C[C@@H]1N=C(N)N,inactive,inactive,inactive,inactive,inactive,,inactive,inactive,inactive,inactive,,inactive,inactive,,,,,,,
C=CCOCC(O)CO (configuration not stated),inactive,inactive,inactive,inactive,inactive,,inactive,inactive,inactive,inactive,,inactive,inactive,,,,,,,
C1CCC2=NCCCN2CC1,inactive,,inactive,inactive,inactive,,inactive,inactive,inactive,inactive,,inactive,inactive,,,,,,,
COc1ccnc(CS(=O)c2nc3cc(OC(F)F)ccc3[nH]2)c1OC (configuration not stated),inactive,inactive,inactive,inactive,inactive,,inactive,inactive,inactive,inactive,,,inactive,,,,,,,
Cc1ccc(C(=O)c2ccccc2)cc1,inactive,inactive,inactive,inactive,inactive,,inactive,inactive,inactive,inactive,,inactive,inactive,inactive,,,,,,
N[C@H](C(=O)O)[C@@H](O)c1ccc(O)c(O)c1,inactive,inactive,inactive,inactive,inactive,,inactive,inactive,inactive,inactive,,inactive,inactive,,,,,,,
CCCC(C)C(=O)OCC (configuration not stated),inactive,,inactive,inactive,inactive,,inactive,inactive,inactive,inactive,,inactive,inactive,inactive,,,,,,
Cc1ccnc(NS(=O)(=O)c2ccc(N)cc2)n1,inactive,inactive,inactive,inactive,inactive,,inactive,inactive,inactive,inactive,,inactive,inactive,,,,,,,
O=C1NC(=O)C2CC=CCC12 (configuration not stated),inactive,inactive,inactive,inactive,inactive,,inactive,inactive,inactive,inactive,inactive,inactive,,inactive,,,,,,
CCOC(=O)c1cnc2c(cnn2CC)c1NN=C(C)C,inactive,inactive,inactive,inactive,inactive,inactive,inactive,inactive,inactive,inactive,,,,,inactive,inactive,,,,
CNCC(O)c1ccc(O)c(O)c1 (configuration not stated),inactive,inactive,inactive,inactive,inactive,,inactive,inactive,inactive,inactive,inactive,inactive,inactive,,inactive,inactive,inactive,inactive,inactive,inactive
Cc1ncc(COP(=O)(O)O)c(C=O)c1O,inactive,inactive,inactive,inactive,inactive,,inactive,inactive,inactive,inactive,inactive,inactive,inactive,,,,,,,
CC(C)CC(C)(N)C#N (configuration not stated),inactive,inactive,inactive,inactive,inactive,,inactive,inactive,inactive,inactive,,,inactive,,,,,,,
Nc1ccn([C@@H]2O[C@H](CO)[C@@H](O)C2(F)F)c(=O)n1,inactive,inactive,inactive,,inactive,inactive,237 nM (active),inactive,inactive,inactive,inactive,inactive,inactive,,,,,,,
